# SMN2 splice up = increases expression of the SMN2 splice variant | Potency, µM (doses to about 46.1 µM), without a hit: at the top dose activity change, positive = activation, hits mostly activators | hit rate 2.8% among 210,000 | HEK293 SMN2-luciferase splicing reporter, luminescence, 30-36 h | AID 1458; note: % of control where 0% means no effect; nearly all actives have a fitted effect of over 55% in size
#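 qHTS luciferase splicing reporter: luminescence rises when SMN2 exon 7 is included in transfected HEK293 cells. Compound exposure lasted 30-36 h at 37C, with 4.5 mM final sodium butyrate as control, followed by a ONE-Glo read.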
# ELG1 genotoxic = inducers of genotoxicity in HEK293T ELG1-luciferase cells | hit rate 1.3% among 330,000 | HEK293T ELG1-luciferase reporter, luminescence, 16 h | Potency, µM (titrated, usually from 46 µM), for the others: top-dose activity change, positive = activation, hits mostly activators; note: % of control where 0% means no effect; nearly all actives have a fitted effect of over 60% in size
#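 Cells (2,000/well) expressing the ELG1-luciferase fusion are dosed by pin tool and kept 16 hr at 37 °C, 5% CO2. Signal comes from ONE-Glo luciferase reagent after 30 min at room temperature.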
# FLuc counter = counter-screen for miR-21 project: firefly luciferase inhibitors or activators; AID 588342; Potency, µM (highest dose often 57.5 µM), for the others: at the top dose activity change, negative = inhibition, most hits filed as inhibitors; purified FLuc, Km substrates, luminescence inhibition; hit rate 6.9% among 360,000;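 note: plate controls were vehicle for no effect and reference inhibitor for full effect; nearly all actives have a fitted effect of over 55% in size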
# Target sequence (P08659 whole entry, looked up): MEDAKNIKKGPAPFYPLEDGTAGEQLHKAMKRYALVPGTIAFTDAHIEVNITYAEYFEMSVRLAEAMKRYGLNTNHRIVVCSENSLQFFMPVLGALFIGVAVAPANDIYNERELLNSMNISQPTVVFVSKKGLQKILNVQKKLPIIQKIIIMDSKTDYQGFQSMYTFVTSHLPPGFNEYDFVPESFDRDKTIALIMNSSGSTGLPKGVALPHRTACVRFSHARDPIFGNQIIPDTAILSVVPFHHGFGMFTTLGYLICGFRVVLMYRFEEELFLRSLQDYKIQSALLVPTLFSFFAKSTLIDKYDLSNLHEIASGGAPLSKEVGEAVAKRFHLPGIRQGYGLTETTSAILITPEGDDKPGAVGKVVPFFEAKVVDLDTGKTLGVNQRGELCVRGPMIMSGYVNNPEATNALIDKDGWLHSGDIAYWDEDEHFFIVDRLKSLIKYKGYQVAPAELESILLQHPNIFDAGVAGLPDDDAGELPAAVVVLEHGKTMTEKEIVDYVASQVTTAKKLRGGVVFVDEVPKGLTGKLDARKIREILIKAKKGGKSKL
#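 Purified P. pyralis luciferase, 10 nM final, with Km-level 10 uM D-luciferin and 10 uM ATP in 50 mM Tris acetate pH 7.5, 10 mM Mg acetate, 0.01% Tween-20, 0.05% BSA; 6-point qHTS titration about 60 µM downward; luminescence read.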
# NPC1 prom act = NPC1 promoter activation. Huh7 NPC1 promoter luciferase reporter, 24 h. Potency, µM (highest dose often 9.22 µM), inactives show at the highest dose activation, usual class: activators. hit rate 2.4% among 320,000. AID 485313; note: % of control where 0% means no effect; nearly all actives have a fitted effect of over 60% in size
#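 Luminescence from an NPC1 promoter-driven luciferase reporter in stably transfected Huh7 cells was measured after 24 h compound treatment at 37 °C, followed by 10 min ambient incubation with luciferase detection reagent.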
# Rab9 promoter act = activates the Rab9 promoter; hit rate 2.8% among 320,000; Huh7 Rab9 promoter-luciferase reporter, luminescence, 24 h; Potency, µM (series often up to 9.22 µM), without a hit: at the highest dose activation, negative = inhibition, most hits filed as activators; AID 485297; note: % of control where 0% means no effect; nearly all actives have a fitted effect of over 60% in size
#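 Luminescence from Amplite-detected luciferase (10 minutes, ambient) reports Rab9 promoter activation. Before that, stable Rab9-luciferase Huh7 cells (1500/well, reduced-serum OP-MEM I plus 10% FBS) were exposed to compound for 24 hours at 37C.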
# Starred values were filed as active, the others as inactive; ? = inconclusive; · = not tested or not shown; [ ] = dose if it differs, or a comment. An excerpt weighted towards active compounds, which were near 7.5% of everything screened. Calls come from the whole dose curve; as a rule, active = well fitted curve in the direction sought with a large enough effect; inconclusive = small, poorly fitted or top-dose-only effect, or another doubt; inactive = no such curve, though single readings can be large; an effect the other way counts as inactive or inconclusive. Potency is the fitted concentration of half-maximal effect.
SMILES,SMN2 splice up,ELG1 genotoxic,FLuc counter,NPC1 prom act,Rab9 promoter act
Cc1ccc(-n2nc(C)c(NC(=O)CCl)c2C)cc1,-35%,-7%,-2%,-11%,-34%
COC(=O)Cc1c(C)c2ccc(OCC(C)=O)c(C)c2oc1=O,13µM*,9.2µM*,?,?,?
COc1cc(Cl)cc(/C=C/c2ccc3cccc(O)c3n2)c1OC,·,13%,?,?,?
COC(=O)/C=C/c1ccc2c(c1)OCO2,17%,7%,?,-2%,-3%
CCCCc1ccc(NC(=O)CSc2nnc3[nH]c(=O)cc(C)n23)cc1,·,·,15µM*,·,·
CCn1c(SCC(=O)N/N=C/C=C/c2ccco2)nnc1-c1ccccc1,-41%,1%,?,-5%,-7%
CCOc1c(Cl)cc(C(=O)Nc2cccc(C(=O)O)c2)cc1Cl,·,?,3µM*,0.56µM*,0.71µM*
O=C(CSc1nnc(-c2ccccc2Cl)o1)Nc1ccccn1,·,?,-16%,?,0.56µM*
CC(C)Cc1nn2cc(-c3cccc(Br)c3)nc2s1,-1%,·,0.43µM*,·,·
O=C(Nc1cccc(O)c1)c1cccc(NC(=O)c2cccs2)c1,·,-12%,13µM*,15%,0%
Cc1cccc(CCn2c(=O)c3ccccc3n(Cc3cccc(F)c3)c2=O)c1,14%,·,?,·,·
COc1cccc(NC(=O)CN(C)C(=O)C(Sc2ccccc2)c2ccccc2)c1 (stereo not given),·,-7%,3%,10%,-3%
CCOc1c(Cl)cc(C(=O)Nc2ccccc2C(=O)O)cc1Cl,?,1%,19µM*,25%,?
ClC1=C(Cl)C(Cl)(Cl)C(Cl)=C1Cl,0%,·,·,·,·
Cc1nnc(NC(=O)c2ccccc2NC(=O)c2ccccc2)s1,·,-4%,8.5µM*,1%,-2%
Cc1ccc(NC(=O)c2ccc(S(=O)(=O)N3CCCCCC3)cc2)nc1,·,-3%,?,3%,8%
Cc1cccc(-n2cc(CNCCc3nc(C)cc(C)n3)c(-c3cccc(F)c3)n2)c1,·,-6%,15µM*,-7%,-5%
COc1ccc(-c2coc3c2c(C)cc2oc(=O)cc(C)c23)cc1,2%,·,-15%,·,·
CCN=c1scc(-c2ccccc2)n1/N=C/c1ccccn1,14µM*,?,0.6µM*,0.35µM*,0.56µM*
CCOC(=O)C(CC(=O)c1ccccc1)CC(=O)c1ccccc1,·,17%,13µM*,?,23%
C=CCNC(=O)c1ccc(-c2ccc([N+](=O)[O-])cc2)o1,15%,7%,?,8%,9%
CN(CCC#N)C(=O)CSc1ncnc2sc(-c3ccccc3)cc12,-22%,-1%,11µM*,16%,20%
CCOc1ccc(NC(=O)Cn2c(=O)c(CNc3ccc(OC)cc3)cc3ccc(OC)cc32)cc1,·,·,-1%,·,·
CS(=O)(=O)c1ccc(-c2cccc(NC(=O)c3ccc(Br)o3)c2)nn1,·,-2%,4%,2%,1%
OCC[C@@H]1C[C@H](O)[C@@H](O)[C@@]2(OCCc3ccccc32)O1,·,-4%,-1%,1%,-2%
SMILES,SMN2 splice up,ELG1 genotoxic,FLuc counter,NPC1 prom act,Rab9 promoter act
N#Cc1ccccc1COC(=O)CCC(=O)c1cccs1,·,4%,12µM*,1%,3%
O=C(NC(=S)Nc1cccc(Cl)c1N1CCCCC1)c1ccco1,-18%,0%,7%,-4%,1%
Cc1nc(SCC(=O)Nc2ccccc2)c2oc3ccccc3c2n1,·,0%,4%,-1%,-13%
Cc1ccc(S(=O)(=O)Nc2ccc3nc(-c4cccn4C)[nH]c3c2)cc1,8.9µM*,0%,-16%,6%,-1%
Cc1ccc(NC(=O)N2CCc3c(sc4c3CCCC4)C2c2ccccc2)cc1F (stereo not given),·,·,-2%,·,·
CCCc1nc2oc3ccccc3c(=O)c2c(=O)n1-c1ccccc1,·,?,-9%,13%,13%
C=CC(=O)OCCCC,4%,·,·,·,·
COc1ccc(NC(=O)c2cc3ccccc3o2)c(OC)c1,·,·,5.4µM*,·,·
COc1ccc(OCCCC(=O)Nc2cccc([N+](=O)[O-])c2C)cc1,·,1%,2%,-2%,9%
CC(=O)N1CCN(c2ccc(NC(=O)c3cccc([N+](=O)[O-])c3)cc2)CC1,·,3%,-10%,17%,14%
Oc1oc(-c2ccccc2)nc1/C=N/c1nccs1,?,2%,12µM*,2%,12%
COCCNC(=O)C1CCC(CNS(=O)(=O)c2ccc3c(c2)CC(C)N3C(C)=O)CC1 (stereo not given),·,·,-4%,·,·
CC1=C/C(=C\c2ccc3c(c2)OCO3)C(=O)S1,-9%,-2%,19µM*,-6%,-1%
N#Cc1c(NC(=O)c2cccnc2)sc2c1CCC2,3%,?,9.5µM*,-16%,-5%
COc1ccccc1C(=O)Nc1nnc(-c2ccco2)s1,11µM*,1.6µM*,2.7µM*,0%,?
O=C(NCCCN1CCOCC1)c1sc2cc([N+](=O)[O-])ccc2c1Cl,2%,-3%,?,0%,-6%
CCN1CCCC1CNC(=O)c1ccc2c(c1)NC(=O)/C(=C\c1ccc(C)cc1)S2 (stereo not given),·,?,21µM*,0%,-2%
COc1ccc(NC(=O)c2ccco2)cc1NC(=O)c1ccccc1F,·,3%,-12%,0%,1%
Cc1ccc(C(=O)COc2ccccc2N2C(=O)c3ccccc3C2=O)cc1,20µM*,?,-3%,?,?
CCOC(=O)c1sc(NC(=O)CCCn2nc([N+](=O)[O-])cc2C)c(C(=O)OCC)c1C,-28%,-6%,4%,1%,1%
CC(=O)Nc1ccc2c(c1)nc1n2CCN(C2CCCCC2)C1,13µM*,?,24µM*,3.5µM*,2µM*
CC(=O)/C=C(\C)N=Nc1c(O)[nH]c2ccccc12,·,8%,13µM*,-1%,-1%
COc1ccc(-c2cc(C(=O)N3CCN(c4ccccc4)CC3)no2)cc1,?,?,6.7µM*,2.8µM*,?
CN(C)c1nc(NCc2ccccc2)nc(N/N=C/c2ccc(Br)cc2)n1,3%,7%,-1%,-2%,-16%
CCCCNC(=S)NNC(=O)c1cc(-c2ccncc2)nc2ccccc12,·,0%,9.5µM*,-1%,6%
SMILES,SMN2 splice up,ELG1 genotoxic,FLuc counter,NPC1 prom act,Rab9 promoter act
Cc1ccc(Nc2nc(-c3ccccc3)cs2)nc1,·,0.33µM*,0.38µM*,0.45µM*,0.56µM*
CCCCCOC(=O)CSc1nc2sc3c(c2c(=O)n1-c1ccccc1)CC(C)(CC)OC3 (stereo not given),-10%,·,-9%,·,·
COc1cccc(Nc2nnc(SCC(=O)N3CCOCC3)s2)c1,-8%,14%,19µM*,12%,15%
COCCN(Cc1cc2cc(C)ccc2nc1Cl)C(=O)Nc1ccccc1OC,-14%,-9%,-6%,-2%,-2%
Cc1cccc(C(=O)Nc2cccc3c2CCCC3)c1,·,-2%,-2%,-4%,0%
CCCOC(=O)c1cc(NC(=O)/C=C/c2ccccc2)ccc1O,·,-8%,15µM*,0%,0%

# High-throughput results from PubChem BioAssay.
